Source: PubChem BioAssay AID1159580 (chemical genetic matrix, 2015)
Screen size: about 5,500 compounds; about 2,000 (36%) were called active. Roughly 18% stayed inconclusive and do not appear here. Rule as the data show it: active = normalized growth mostly below about 0.91 (no sharp cut-off); inconclusive = no clear call, values can overlap the other calls; inactive = mostly above about 0.92. The list shows a part of the results.

Test: chemical genetic growth profiling, strain panel (AID 1159580);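 also: tested at 20 µM; growth read once vehicle control cultures reached saturation at 30 °C; 1 = growth at the plate median or of vehicle wells; lower values mean less growth of the strain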
Details: growth OD

Measured: normalized growth

O=C1C=CC2=C3c4cc(O)c(O)cc4C[C@@]3(O)COC2=C1
inactive: S. cerevisiae deletion strains, locus YJR066W, strain TOR1, active compounds read low 0.935 | S. cerevisiae deletion strains, locus YKL009W, strain mrt4, active compounds read low 1.01 | S. cerevisiae deletion strains, locus YKL068W, active compounds read low 1.01 | S. cerevisiae deletion strains, locus YKL085W, strain MDH1 (second series), active compounds read low 1.01 | S. cerevisiae deletion strains, locus YKL085W, strain MDH1, active compounds read low 1.01 | S. cerevisiae deletion strains, locus YKL160W, strain elf1, active compounds read low 0.953 | S. cerevisiae deletion strains, locus YKR001C, strain vps1, active compounds read low 1.02 | S. cerevisiae deletion strains, locus YKR026C, strain gcn3, active compounds read low 0.983 | S. cerevisiae deletion strains, locus YKR091W, strain srl3, active compounds read low 0.97 | S. cerevisiae deletion strains, locus YLL001W, strain dnm1, active compounds read low 0.976 | S. cerevisiae deletion strains, locus YLL026W, active compounds read low 0.986 | S. cerevisiae deletion strains, locus YLL041C, strain sdh2, active compounds read low 0.976 | S. cerevisiae deletion strains, locus YLR027C, strain aat2, active compounds read low 0.979 | S. cerevisiae deletion strains, locus YLR039C, strain RIC1, active compounds read low 1.07 | S. cerevisiae deletion strains, locus YLR058C, strain SHM2, active compounds read low 0.997 | S. cerevisiae deletion strains, locus YLR102C, strain apc9, active compounds read low 0.992 | S. cerevisiae deletion strains, locus YLR113W, strain HOG1, active compounds read low 1.08 | S. cerevisiae deletion strains, locus YLR221C, strain rsa3, active compounds read low 0.991 | S. cerevisiae deletion strains, locus YLR258W, strain gsy2, active compounds read low 0.971 | S. cerevisiae deletion strains, locus YLR262C, strain YPT6 (second series), active compounds read low 0.976 | S. cerevisiae deletion strains, locus YLR262C, strain YPT6, active compounds read low 1.08 | S. cerevisiae deletion strains, locus YLR268W, strain sec22, active compounds read low 1.03 | S. cerevisiae deletion strains, locus YLR320W, strain mms22, active compounds read low 0.995 | S. cerevisiae deletion strains, locus YLR342W, strain FKS1, active compounds read low 0.985 | S. cerevisiae deletion strains, locus YLR357W, strain rsc2, active compounds read low 0.912 | S. cerevisiae deletion strains, locus YLR370C, strain arc18, active compounds read low 0.987 | S. cerevisiae deletion strains, locus YLR371W, strain rom2, active compounds read low 0.989 | S. cerevisiae deletion strains, locus YLR384C, strain iki3, active compounds read low 0.971 | S. cerevisiae deletion strains, locus YLR418C, strain cdc73, active compounds read low 0.991 | S. cerevisiae deletion strains, locus YML016C, strain PPZ1, active compounds read low 0.996 | S. cerevisiae deletion strains, locus YML032C, strain rad52, active compounds read low 1.02 | S. cerevisiae deletion strains, locus YML120C, strain ndi1, active compounds read low 0.983 | S. cerevisiae deletion strains, locus YML124C, strain tub3, active compounds read low 1 | S. cerevisiae deletion strains, locus YMR058W, strain fet3, active compounds read low 0.941 | S. cerevisiae deletion strains, locus YMR078C, strain ctf18, active compounds read low 0.996 | S. cerevisiae deletion strains, locus YMR125W, strain sto1, active compounds read low 0.954 | S. cerevisiae deletion strains, locus YMR129W, active compounds read low 1 | S. cerevisiae deletion strains, locus YMR205C, strain PFK2, active compounds read low 0.98 | S. cerevisiae deletion strains, locus YMR223W, strain ubp8, active compounds read low 0.975 | S. cerevisiae deletion strains, locus YMR231W, strain pep5, active compounds read low 0.957 | S. cerevisiae deletion strains, locus YMR307W, strain GAS1, active compounds read low 0.991 | S. cerevisiae deletion strains, locus YNL067W, strain RPL9B, active compounds read low 0.994 | S. cerevisiae deletion strains, locus YNL071W, strain lat1, active compounds read low 0.982 | S. cerevisiae deletion strains, locus YNL128W, strain TEP1, active compounds read low 0.998 | S. cerevisiae deletion strains, locus YNL153C, strain GIM3, active compounds read low 0.963 | S. cerevisiae deletion strains, locus YNL183C, strain NPR1, active compounds read low 0.971 | S. cerevisiae deletion strains, locus YNL209W, strain ssb2, active compounds read low 0.987 | S. cerevisiae deletion strains, locus YNL233W, strain BNI4, active compounds read low 0.992 | S. cerevisiae deletion strains, locus YNL248C, strain rpa49, active compounds read low 0.969 | S. cerevisiae deletion strains, locus YNL250W, strain rad50, active compounds read low 0.954 | S. cerevisiae deletion strains, locus YNL271C, strain bni1, active compounds read low 0.982 | S. cerevisiae deletion strains, locus YNL298W, strain CLA4, active compounds read low 0.996 | S. cerevisiae deletion strains, locus YNL307C, strain MCK1, active compounds read low 1 | S. cerevisiae deletion strains, locus YNL322C, strain KRE1 (second series), active compounds read low 0.971 | S. cerevisiae deletion strains, locus YNL322C, strain KRE1, active compounds read low 1.01 | S. cerevisiae deletion strains, locus YNR049C, strain mso1, active compounds read low 0.977 | S. cerevisiae deletion strains, locus YNR052C, strain pop2, active compounds read low 0.967 | S. cerevisiae deletion strains, locus YOL012C, strain htz1 0.978 | S. cerevisiae deletion strains, locus YOL147C, strain pex11, active compounds read low 0.998 | S. cerevisiae deletion strains, locus YOR001W, strain rrp6, active compounds read low 0.968 | S. cerevisiae deletion strains, locus YOR061W, strain CKA2, active compounds read low 1.01 | S. cerevisiae deletion strains, locus YOR069W, strain VPS5, active compounds read low 0.993 | S. cerevisiae deletion strains, locus YOR070C, strain gyp1, active compounds read low 0.967 | S. cerevisiae deletion strains, locus YOR080W, strain dia2, active compounds read low 0.979 | S. cerevisiae deletion strains, locus YOR083W, strain WHI5, active compounds read low 0.959 | S. cerevisiae deletion strains, locus YOR106W, strain vam3, active compounds read low 0.931 | S. cerevisiae deletion strains, locus YOR136W, strain idh2, active compounds read low 0.998 | S. cerevisiae deletion strains, locus YOR144C, strain elg1, active compounds read low 1.01 | S. cerevisiae deletion strains, locus YOR184W, strain ser1, active compounds read low 1.08 | S. cerevisiae deletion strains, locus YOR231W, strain MKK1, active compounds read low 1.02 | S. cerevisiae deletion strains, locus YOR265W, strain rbl2, active compounds read low 0.986 | S. cerevisiae deletion strains, locus YOR270C, strain vph1, active compounds read low 1.01 | S. cerevisiae deletion strains, locus YOR290C, strain snf2, active compounds read low 0.946 | S. cerevisiae deletion strains, locus YOR316C, strain cot1, active compounds read low 1 | S. cerevisiae deletion strains, locus YPL051W, strain arl3, active compounds read low 0.968 | S. cerevisiae deletion strains, locus YPL055C, strain LGE1, active compounds read low 1.04 | S. cerevisiae deletion strains, locus YPL078C, strain atp4, active compounds read low 0.992 | S. cerevisiae deletion strains, locus YPL106C, strain sse1, active compounds read low 0.944 | S. cerevisiae deletion strains, locus YPL240C, strain hsp82, active compounds read low 0.99 | S. cerevisiae deletion strains, locus YPL241C, strain CIN2, active compounds read low 1.01 | S. cerevisiae deletion strains, locus YPL256C, strain CLN2, active compounds read low 1 | S. cerevisiae deletion strains, locus YPR119W, strain clb2, active compounds read low 0.996 | S. cerevisiae deletion strains, locus YPR141C, strain kar3, active compounds read low 0.993 | S. cerevisiae deletion strains, locus YPR163C, strain tif3, active compounds read low 1 | S. cerevisiae deletion strains, locus YPR167C, strain met16, active compounds read low 0.978 | S. cerevisiae deletion strains, strain wtn01, active compounds read low 1.03 | S. cerevisiae strains, strain wild type, active compounds read low 1.03
